In PubChem BioAssay (NCATS):
Inconclusive results are not listed. Activity calls are given as the source filed them. The call rests on the fitted dose curve; in most records, active means well fitted curve in the direction sought with a large enough effect; inconclusive means small, poorly fitted or top-dose-only effect, or another doubt; inactive means no such curve, though single readings can be large; an effect the other way counts as inactive or inconclusive.

Columns and labels:
[1] = Cell Viability - LYMP2-010 (AID 981); further: nearly all actives have a fitted effect of over 55% in size
In short: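 This 24 hr viability screen uses LYMP2-010 lymphoblastoid cells, quantifies ATP via luciferase luminescence, and derives AC50 from Hill fits of qHTS concentration-response data.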

[2] = Cell Viability - LYMP2-012 (AID 982);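 further: cellular ATP by luciferase luminescence where a drop means cytotoxicity; cells exposed to compound for one day before reading; nearly all actives have a fitted effect of over 55% in size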
[3] = Cell Viability - LYMP2-014 (AID 983);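 further: series mostly up to about 92 µM; cells exposed to compound for 24 h at 37 °C; nearly all actives have a fitted effect of over 50% in size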
In short: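 Quantitative HTS in lymphoblastoid cells: 24 hr compound exposure, then CellTiter-Glo ATP luminescence. Positive control was tetraoctylammonium bromide, 6.4pM to 92 uM.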

[4] = Cell Viability - LYMP2-016 (AID 984); further: nearly all actives have a fitted effect of over 55% in size
In short: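 Human lymphoblastoid cells (LYMP2-016), 2500/well in complete medium, preincubated 5 hr at 37 C, then compound-treated 24 hr at 37 C. Intracellular ATP read by CellTiter-Glo luminescence after 30 min at room temperature; AC50 from Hill-equation concentration-response fits.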

[5] = Cell Viability - LYMP2-018 (AID 985); further: nearly all actives have a fitted effect of over 50% in size
In short: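 In this qHTS viability assay, cells are treated for 24 hr and cellular ATP is quantified by luciferase-based luminescence, with tetraoctylammonium bromide as positive control.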

[6] = Cell Viability - LYMP2-020 (AID 986);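 further: series mostly up to about 92 µM; cells exposed to compound for 24 h at 37 °C; nearly all actives have a fitted effect of over 55% in size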
In short: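 Cells at 2500 per well receive a 24 hr compound exposure at 37 C. Viability is measured as ATP-dependent luciferase luminescence, with AC50 modeled from qHTS concentration-response curves.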

[7] = Cell Viability - LYMP2-022 (AID 987); further: nearly all actives have a fitted effect of over 55% in size
In short: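 In this qHTS cytotoxicity screen, compound titrations were incubated 24 hr at 37 C with human lymphoblastoid cells in complete medium. Luciferase-based ATP luminescence provided the viability signal.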

[8] = Cell Viability - LYMP2-024 (AID 988); further: nearly all actives have a fitted effect of over 60% in size
In short: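 Cells at 2500 per well received compound for 24 hr after a 5 hr settling period. Viability was scored by CellTiter-Glo luminescence, with AC50 from Hill fits.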

[9] = Cell Viability - LYMP2-026 (AID 989);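 further: cells exposed to compound for 24 h at 37 °C; nearly all actives have a fitted effect of over 50% in size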
In short: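 Acute toxicity screen in complete culture medium, with 24 hr compound exposure at 37 C. Viability read as cellular ATP via luciferase reaction, with tetraoctylammonium bromide (6.4pM to 92 uM) as positive control.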

[10] = Cell Viability - LYMP1-002 - Assay at 24 hr (AID 993)
In short: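 Viability was judged from intracellular ATP using a luciferase read-out, following a 24-hour compound incubation at 37 C of lymphoblastoid cells seeded at 2500 per well. Concentration-response data were fitted to the Hill equation for AC50.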

[11] = Cell Viability - LYMP1-002 - Assay at 40 hr (AID 994); further: nearly all actives have a fitted effect of over 60% in size
In short: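 Concentration-dependent ATP loss after 40 hr treatment at 37 C defined toxicity; AC50 values were obtained by fitting the standard Hill equation.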

[12] = target: Alpha-galactosidase (Coffea arabica) (UniProt Q42656); experiment: Counterscreen for Glucocerebrosidase Inhibitors: qHTS Assay for Coffee Bean alpha-Galactosidase at pH 5.9 (AID 998)
Alpha-galactosidase (Coffea arabica), sequence (Q42656 whole entry, looked up): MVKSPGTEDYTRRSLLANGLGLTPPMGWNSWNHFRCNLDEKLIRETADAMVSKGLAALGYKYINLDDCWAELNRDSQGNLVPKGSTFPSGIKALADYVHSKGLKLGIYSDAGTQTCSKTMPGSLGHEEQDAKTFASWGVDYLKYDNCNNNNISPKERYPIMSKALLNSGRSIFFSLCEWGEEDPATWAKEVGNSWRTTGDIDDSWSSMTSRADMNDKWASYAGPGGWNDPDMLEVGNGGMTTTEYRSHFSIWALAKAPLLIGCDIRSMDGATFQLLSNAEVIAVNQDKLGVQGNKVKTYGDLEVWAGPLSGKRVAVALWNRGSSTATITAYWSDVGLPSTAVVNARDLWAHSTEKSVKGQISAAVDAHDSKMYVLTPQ
In short: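 Enzyme 2 nM + cpd (0.7 nM–77 uM titration) + 4-MU-alpha-Gal 80 uM, pH 5.9 citrate/Tween-20, RT 20 min, NaOH/glycine stop pH 10, fluor 365/440. Normalized to no-enzyme and full-activity controls; Hill-fit AC50.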

Measured: Potency

CCCCC(CC)COC(=O)c1ccccc1C(=O)OCC(CC)CCCC (stereo not given)
not listed: [12]
inactive: all other assays above

CC#C[C@]1(O)CC[C@H]2[C@@H]3CCC4=CC(=O)CCC4=C3[C@H](c3ccc(N(C)C)cc3)C[C@@]21C
inactive: [12]

CCCCCCCCc1ccc(O)cc1
not listed: [12]
inactive: all other assays above

CCN(CC)CCNC(=O)c1ccc(NC(C)=O)cc1
inactive: [12]

CCOP(=O)(NC(C)C)Oc1ccc(SC)c(C)c1 (stereo not given)
not listed: [12]
inactive: all other assays above

CS(=O)(=O)Nc1ccc([N+](=O)[O-])cc1Oc1ccccc1
inactive: [12]

CN(C)[C@@H]1C(=O)C(C(N)=O)=C(O)[C@@]2(O)C(=O)C3=C(O)c4c(O)cccc4[C@@](C)(O)[C@H]3[C@H](O)[C@@H]12
not listed: [12]
inactive: all other assays above

c1cc2ccc3cccc4ccc(c1)c2c34
not listed: [12]
inactive: all other assays above

CC(C)(Sc1ccc(CCN(CCCCC2CCCCC2)C(=O)NC2CCCCC2)cc1)C(=O)O
inactive: [12]

CC(C)c1ccc2c(c1)c(SC(C)(C)C)c(CC(C)(C)C(=O)O)n2Cc1ccc(Cl)cc1
inactive: [12]

Nc1ccc(Cl)cc1N
not listed: [7] | [12]
inactive: all other assays above

CCCCOC(=O)c1ccccc1C(=O)OCc1ccccc1
not listed: [12]
inactive: all other assays above

O=[N+]([O-])c1c(Cl)c(Cl)cc(Cl)c1Cl
not listed: [12]
inactive: all other assays above

Nc1ccc([N+](=O)[O-])cc1
not listed: [12]
inactive: all other assays above

O=S(=O)(c1ccc(Cl)cc1)c1ccc(Cl)cc1
not listed: [12]
inactive: all other assays above

CN(C)NC(=O)CCC(=O)O
not listed: [12]
inactive: all other assays above

COC(C)(C)CCCC(C)C/C=C/C(C)=C/C(=O)OC(C)C (stereo not given)
not listed: [12]
inactive: all other assays above

Cc1cccc(C#Cc2ccccc2)n1
inactive: [12]

CCn1cc(C(=O)O)c(=O)c2cc3c(cc21)OCO3
inactive: [12]

Nc1ccc(Sc2ccc(N)cc2)cc1
not listed: [12]
inactive: all other assays above

O=[N+]([O-])c1c2ccccc2cc2ccccc12
not listed: [12]
inactive: all other assays above

O=[N+]([O-])c1cc([N+](=O)[O-])c2ccccc2c1
not listed: [12]
inactive: all other assays above

CC(=O)Oc1ccccc1C(=O)O
inactive: [12]

C1CCC(NC2CCCCC2)CC1
not listed: [12]
inactive: all other assays above

CCc1c(C)[nH]c2c1C(=O)C(CN1CCOCC1)CC2 (stereo not given)
inactive: [12]

C[C@]12C[C@H](O)[C@H]3[C@@H](CCC4=CC(=O)CC[C@@]43C)[C@@H]1CC[C@@H]2C(=O)CO
inactive: [12]
